In the supplement of paper PMC10849652:
About 8,800 targets were measured; listed, in parts, are those with a hit and a random draw of the rest. About 0.5% of all pairs of compound and target were hits.

What was measured:
Test in all cases: log2 fold change, soluble protein after heating vs DMSO (PISA); higher = thermal stabilisation; K562 lysate, 10 uM; active = over 0.2 and 3.5 SD of the protein, either way, in both replicates (recomputed)
[1] = compound: C1=CC=C(C=C1)[C@H](COC2=CC3=C(C=C2)NC(=O)N3)NC(=O)C4=CC=CN(C4=O)CC5=CC(=C(C=C5)F)F
Outline: (§1)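 To prepare the extract, K562 pellets were dounce-homogenised in PBS pH 7.4 with 1 mM MgCl2, giving crude material at 1 mg/mL protein. This was treated with 10 μM compound for 30 min, then heated in aliquots for 3 min over 48°C-58°C before pooling and addition of NP-40 to 0.5% at 4°C. Centrifugation at 21,000xg for 90 min left soluble protein in the supernatant, which TMTpro 16plex LC-MS/MS quantified with equalised channel sums. Results are log-two fold changes in thermal stability compared with solvent controls, from duplicates.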

[2] = compound: CC1=C(SC2=C1C(=N[C@H](C3=NN=C(N32)C)CC(=O)N)C4=CC=C(C=C4)Cl)C
Outline: as §1

[3] = compound: CC1=C2C(=CC=C1)N=C(N(C2=O)C3=CC=CC=C3C)CN4C=NC5=C(N=CN=C54)N
Outline: as §1

[4] = compound: Cc1sc2c(c1C)C(c1ccc(Cl)cc1)=N[C@@H](CC(=O)OC(C)(C)C)c1nnc(C)n1-2
Outline: as §1

[5] = compound: c1ccc([C@@H]2C[C@H]2NC2CCNCC2)cc1
Outline: as §1

Measured: log2 fold change

SURF2 (UniProt Q15527)
inactive: [1] -0.013 | [2] 0.054 | [3] -0.054 | [4] 0.056 | [5] -0.032

SMIM12 (UniProt Q96EX1)
Sequence of UniProt Q96EX1 (Q96EX1 whole entry, looked up): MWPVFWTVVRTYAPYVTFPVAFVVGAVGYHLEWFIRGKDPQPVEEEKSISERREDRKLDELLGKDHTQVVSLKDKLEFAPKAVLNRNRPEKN
inactive: [1] -0.026 | [2] -0.006 | [3] 0.004 | [4] 0.105 | [5] 0.153

SH3GL1 (UniProt Q99961)
Sequence of UniProt Q99961 (Q99961 whole entry, looked up): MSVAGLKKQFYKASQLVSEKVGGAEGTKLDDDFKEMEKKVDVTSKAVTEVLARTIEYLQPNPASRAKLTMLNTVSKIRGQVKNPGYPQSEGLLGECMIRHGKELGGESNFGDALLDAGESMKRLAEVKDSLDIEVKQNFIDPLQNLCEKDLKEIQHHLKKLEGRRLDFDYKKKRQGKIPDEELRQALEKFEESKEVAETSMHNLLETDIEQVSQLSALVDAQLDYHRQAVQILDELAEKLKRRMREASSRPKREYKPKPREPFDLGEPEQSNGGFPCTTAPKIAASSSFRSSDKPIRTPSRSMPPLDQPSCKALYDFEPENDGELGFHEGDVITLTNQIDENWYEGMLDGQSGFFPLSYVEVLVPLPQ
inactive: [1] 0.007 | [2] 0.016 | [3] 0.007 | [4] 0.012 | [5] 0.003

SF3B6 (UniProt Q9Y3B4)
inactive: [1] 0.052 | [2] -0.032 | [3] -0.184 | [4] 0.014 | [5] 0

SRGN (UniProt P10124)
Sequence of UniProt P10124 (P10124 whole entry, looked up): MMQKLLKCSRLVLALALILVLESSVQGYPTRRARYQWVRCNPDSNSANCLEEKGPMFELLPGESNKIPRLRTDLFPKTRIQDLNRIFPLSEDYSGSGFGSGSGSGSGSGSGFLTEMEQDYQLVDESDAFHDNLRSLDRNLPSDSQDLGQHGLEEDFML
inactive: [1] 0.101 | [2] 0.14 | [3] 0.063 | [4] -0.03 | [5] -0.196

SYNRG (UniProt Q9UMZ2)
inactive: [1] -0.033 | [2] 0.05 | [3] 0 | [4] 0.005 | [5] 0.032

STOML2 (UniProt Q9UJZ1)
inactive: [1] -0.008 | [2] 0.004 | [3] -0.027 | [4] -0.025 | [5] -0.008

SMC6 (UniProt Q96SB8)
inactive: [1] -0.049 | [2] 0.006 | [3] 0.014 | [4] -0.036 | [5] -0.047

SND1 (UniProt Q7KZF4)
inactive: [1] -0.008 | [2] 0.021 | [3] 0.022 | [4] 0.037 | [5] 0.041

STUB1 (UniProt Q9UNE7)
inactive: [1] -0.04 | [2] 0.036 | [3] -0.006 | [4] 0.035 | [5] 0.02

TANGO6 (UniProt Q9C0B7)
Sequence of UniProt Q9C0B7 (Q9C0B7 whole entry, looked up): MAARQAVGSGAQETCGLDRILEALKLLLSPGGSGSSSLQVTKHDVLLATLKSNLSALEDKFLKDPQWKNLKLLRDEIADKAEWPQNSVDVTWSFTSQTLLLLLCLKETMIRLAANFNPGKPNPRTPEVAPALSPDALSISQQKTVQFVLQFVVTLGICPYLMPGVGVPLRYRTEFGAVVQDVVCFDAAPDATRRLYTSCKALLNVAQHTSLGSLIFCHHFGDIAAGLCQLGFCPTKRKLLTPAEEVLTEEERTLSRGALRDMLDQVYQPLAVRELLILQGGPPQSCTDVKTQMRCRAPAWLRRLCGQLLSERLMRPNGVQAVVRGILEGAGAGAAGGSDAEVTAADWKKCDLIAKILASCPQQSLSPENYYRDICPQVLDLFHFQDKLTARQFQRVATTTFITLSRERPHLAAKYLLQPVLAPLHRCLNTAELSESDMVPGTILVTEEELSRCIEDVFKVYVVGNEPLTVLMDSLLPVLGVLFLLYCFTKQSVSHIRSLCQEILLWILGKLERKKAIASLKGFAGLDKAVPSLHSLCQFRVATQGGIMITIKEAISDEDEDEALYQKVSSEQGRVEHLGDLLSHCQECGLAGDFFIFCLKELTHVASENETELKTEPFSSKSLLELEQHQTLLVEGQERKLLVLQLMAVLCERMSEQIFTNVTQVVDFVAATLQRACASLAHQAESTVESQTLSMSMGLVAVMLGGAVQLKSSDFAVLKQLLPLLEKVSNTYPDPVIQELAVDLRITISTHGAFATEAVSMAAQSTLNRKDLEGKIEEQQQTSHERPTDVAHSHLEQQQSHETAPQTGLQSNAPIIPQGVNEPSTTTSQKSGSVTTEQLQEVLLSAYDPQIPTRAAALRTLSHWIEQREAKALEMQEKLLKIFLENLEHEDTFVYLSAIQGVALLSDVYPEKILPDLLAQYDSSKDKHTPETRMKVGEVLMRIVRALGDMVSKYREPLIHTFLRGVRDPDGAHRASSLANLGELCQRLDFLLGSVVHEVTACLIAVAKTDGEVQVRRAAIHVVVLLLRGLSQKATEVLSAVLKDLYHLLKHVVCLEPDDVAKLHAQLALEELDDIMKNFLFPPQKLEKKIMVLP
inactive: [1] 0.05 | [2] -0.021 | [3] -0.036 | [4] 0.043 | [5] -0.009

SLC7A5 (UniProt Q01650)
inactive: [1] 0.019 | [2] -0.027 | [3] 0.003 | [4] -0.061 | [5] -0.231

SRSF7 (UniProt Q16629)
inactive: [1] -0.005 | [2] 0.023 | [3] 0.04 | [4] 0.025 | [5] -0.045

SPAG5 (UniProt Q96R06)
Sequence of UniProt Q96R06 (Q96R06 whole entry, looked up): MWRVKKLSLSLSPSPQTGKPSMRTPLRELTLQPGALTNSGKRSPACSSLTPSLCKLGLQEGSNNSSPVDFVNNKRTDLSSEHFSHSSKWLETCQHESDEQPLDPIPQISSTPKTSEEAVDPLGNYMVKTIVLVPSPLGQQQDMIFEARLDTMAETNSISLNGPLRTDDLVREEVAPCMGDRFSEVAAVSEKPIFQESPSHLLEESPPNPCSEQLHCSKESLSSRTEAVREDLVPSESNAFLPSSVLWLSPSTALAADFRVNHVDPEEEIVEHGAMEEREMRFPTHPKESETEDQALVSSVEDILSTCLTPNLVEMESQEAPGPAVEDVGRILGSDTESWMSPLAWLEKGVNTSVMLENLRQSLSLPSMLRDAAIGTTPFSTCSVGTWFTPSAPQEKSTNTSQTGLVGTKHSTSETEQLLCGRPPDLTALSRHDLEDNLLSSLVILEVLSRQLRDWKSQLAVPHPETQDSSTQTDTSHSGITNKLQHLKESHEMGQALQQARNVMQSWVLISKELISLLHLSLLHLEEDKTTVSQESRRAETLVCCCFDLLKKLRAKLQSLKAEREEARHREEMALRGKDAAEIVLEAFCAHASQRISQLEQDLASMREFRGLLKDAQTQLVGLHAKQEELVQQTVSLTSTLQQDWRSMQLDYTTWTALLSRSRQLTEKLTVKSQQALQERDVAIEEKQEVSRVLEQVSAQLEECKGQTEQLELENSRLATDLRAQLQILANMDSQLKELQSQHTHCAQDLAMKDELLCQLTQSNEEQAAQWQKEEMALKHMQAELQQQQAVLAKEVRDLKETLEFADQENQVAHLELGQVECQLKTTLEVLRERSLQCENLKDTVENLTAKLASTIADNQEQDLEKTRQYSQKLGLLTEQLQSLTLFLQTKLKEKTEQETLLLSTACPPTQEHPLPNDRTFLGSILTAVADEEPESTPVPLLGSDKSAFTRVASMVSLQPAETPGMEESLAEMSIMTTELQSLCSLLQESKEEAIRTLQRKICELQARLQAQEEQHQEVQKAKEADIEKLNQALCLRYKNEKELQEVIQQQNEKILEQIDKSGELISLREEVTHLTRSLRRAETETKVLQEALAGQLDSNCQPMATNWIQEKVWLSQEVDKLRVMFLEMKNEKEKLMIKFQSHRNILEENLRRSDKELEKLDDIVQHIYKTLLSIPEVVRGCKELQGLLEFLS
inactive: [1] 0.006 | [2] 0.004 | [3] 0.021 | [4] 0.013 | [5] 0.026

SMG7 (UniProt Q92540)
inactive: [1] 0.008 | [2] 0.019 | [3] 0.147 | [4] -0.014 | [5] 0.029

SRM (UniProt P19623)
inactive: [1] -0.007 | [2] 0.029 | [3] 0.001 | [4] 0.009 | [5] 0.039

SRPK1 (UniProt Q96SB4)
inactive: [1] -0.002 | [2] -0.023 | [3] 0.004 | [4] -0.015 | [5] -0.025

SLC16A1 (UniProt P53985)
inactive: [1] -0.015 | [2] 0.002 | [3] 0.042 | [4] 0.077 | [5] -0.245

SUZ12 (UniProt Q15022)
inactive: [1] -0.011 | [2] 0.042 | [3] -0.008 | [4] -0.047 | [5] -0.039

SMARCA4 (UniProt P51532)
Sequence of UniProt P51532 (P51532 whole entry, looked up): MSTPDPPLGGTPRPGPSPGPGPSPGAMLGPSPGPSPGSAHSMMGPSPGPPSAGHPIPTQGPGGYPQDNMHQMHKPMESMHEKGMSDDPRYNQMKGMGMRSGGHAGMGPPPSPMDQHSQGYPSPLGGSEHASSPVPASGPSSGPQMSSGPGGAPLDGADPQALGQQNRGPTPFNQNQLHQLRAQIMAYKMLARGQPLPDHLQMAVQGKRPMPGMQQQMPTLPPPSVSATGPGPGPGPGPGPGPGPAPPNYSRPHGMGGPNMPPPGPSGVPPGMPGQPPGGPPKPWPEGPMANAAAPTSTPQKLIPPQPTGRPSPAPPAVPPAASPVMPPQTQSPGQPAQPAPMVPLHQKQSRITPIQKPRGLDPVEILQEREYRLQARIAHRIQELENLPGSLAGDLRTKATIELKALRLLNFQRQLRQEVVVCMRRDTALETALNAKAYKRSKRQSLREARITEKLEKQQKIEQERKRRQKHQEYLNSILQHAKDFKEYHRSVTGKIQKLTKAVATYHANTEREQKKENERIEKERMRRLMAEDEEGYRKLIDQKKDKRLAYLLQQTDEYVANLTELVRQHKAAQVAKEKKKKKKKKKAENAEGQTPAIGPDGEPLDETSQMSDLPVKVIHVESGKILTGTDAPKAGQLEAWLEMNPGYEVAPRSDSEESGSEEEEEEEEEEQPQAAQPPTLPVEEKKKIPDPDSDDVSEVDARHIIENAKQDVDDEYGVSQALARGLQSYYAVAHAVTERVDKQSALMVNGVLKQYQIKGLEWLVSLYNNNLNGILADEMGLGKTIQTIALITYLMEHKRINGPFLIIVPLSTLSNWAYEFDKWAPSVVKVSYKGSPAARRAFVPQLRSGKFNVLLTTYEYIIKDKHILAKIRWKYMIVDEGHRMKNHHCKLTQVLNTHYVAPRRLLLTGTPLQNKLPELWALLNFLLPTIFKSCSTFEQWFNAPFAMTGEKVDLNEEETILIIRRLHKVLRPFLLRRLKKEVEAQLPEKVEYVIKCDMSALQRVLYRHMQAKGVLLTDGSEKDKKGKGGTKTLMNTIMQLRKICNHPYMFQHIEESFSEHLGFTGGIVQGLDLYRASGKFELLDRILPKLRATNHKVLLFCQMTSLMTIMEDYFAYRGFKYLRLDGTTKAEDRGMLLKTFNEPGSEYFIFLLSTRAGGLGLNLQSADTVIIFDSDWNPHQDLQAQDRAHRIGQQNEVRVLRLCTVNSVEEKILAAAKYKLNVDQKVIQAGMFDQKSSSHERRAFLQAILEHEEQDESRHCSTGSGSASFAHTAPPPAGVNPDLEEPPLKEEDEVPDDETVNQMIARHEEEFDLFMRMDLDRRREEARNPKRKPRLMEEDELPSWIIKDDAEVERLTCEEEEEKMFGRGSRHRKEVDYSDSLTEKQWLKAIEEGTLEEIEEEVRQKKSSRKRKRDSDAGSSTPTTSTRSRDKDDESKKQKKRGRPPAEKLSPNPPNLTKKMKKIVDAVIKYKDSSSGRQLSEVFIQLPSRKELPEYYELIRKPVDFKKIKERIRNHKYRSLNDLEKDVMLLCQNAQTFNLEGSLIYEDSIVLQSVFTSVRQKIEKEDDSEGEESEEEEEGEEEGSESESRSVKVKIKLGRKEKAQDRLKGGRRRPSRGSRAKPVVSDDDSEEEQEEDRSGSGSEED
inactive: [1] -0.034 | [2] 0.016 | [3] 0.003 | [4] 0.014 | [5] 0.055

STK38L (UniProt Q9Y2H1)
inactive: [4] -0.031

TARDBP (UniProt K7EN94)
inactive: [3] 0.319

SLC35A3 isoform 2 (UniProt Q9Y2D2)
inactive: [3] 0.008 | [5] -0.57

SLC40A1 (UniProt Q9NP59)
inactive: [3] 0.013 | [4] -0.107 | [5] -0.205

STK17A (UniProt Q9UEE5)
inactive: [5] 0.148

SLC41A1 (UniProt Q8IVJ1)
inactive: [5] -0.016

SPPL2A (UniProt Q8TCT8)
Sequence of UniProt Q8TCT8 (Q8TCT8 whole entry, looked up): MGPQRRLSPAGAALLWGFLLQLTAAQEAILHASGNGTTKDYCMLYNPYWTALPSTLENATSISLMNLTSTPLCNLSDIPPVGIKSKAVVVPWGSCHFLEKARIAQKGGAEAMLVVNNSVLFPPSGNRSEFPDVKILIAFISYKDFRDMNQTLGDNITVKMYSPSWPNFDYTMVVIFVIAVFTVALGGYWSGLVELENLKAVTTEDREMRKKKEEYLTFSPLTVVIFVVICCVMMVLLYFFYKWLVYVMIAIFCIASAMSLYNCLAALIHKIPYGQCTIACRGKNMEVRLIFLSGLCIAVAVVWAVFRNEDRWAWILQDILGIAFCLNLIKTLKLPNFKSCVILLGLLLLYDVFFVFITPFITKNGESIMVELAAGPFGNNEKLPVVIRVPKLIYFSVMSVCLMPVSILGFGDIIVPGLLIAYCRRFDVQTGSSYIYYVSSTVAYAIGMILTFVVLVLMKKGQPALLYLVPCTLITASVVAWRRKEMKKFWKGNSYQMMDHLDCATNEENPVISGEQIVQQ
inactive: [1] -0.148 | [2] 0.118 | [3] 0.087 | [5] 0.098

SMPD2 (UniProt O60906)
inactive: [4] -0.244 | [5] -0.05
